# About 83,000 compounds went through this panel and 20% of them were active in at least one assay; those are over-represented in the sample as a whole.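 Negative percent growth values reflect cell death: -40 means 40% of the cells present at the start died, and -100 means all died.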 Values without a mark were called inactive. Calls of active or inactive are those of the source. Rule for the calls: active = growth percent below 10; inactive = the rest.
# Legend:
# Test in all cases: NCI-60 one-dose screen, 48 h (100 = growth as untreated, 0 = no growth, -100 = all killed)
# Settings in all cases: 10 µM unless noted
# DU-145 prostate = test system: DU-145 prostate
# K-562 leukemia = test system: K-562 leukemia
# MALME-3M melanoma = test system: MALME-3M melanoma
# MDA-MB-231 breast = test system: MDA-MB-231 breast
# RXF 393 renal = test system: RXF 393 renal
# SF-268 CNS = test system: SF-268 CNS
# SF-295 CNS = test system: SF-295 CNS
# SF-539 CNS = test system: SF-539 CNS
# UACC-257 melanoma = test system: UACC-257 melanoma
# M14 melanoma = test system: M14 melanoma
SMILES,growth (DU-145 prostate),growth (K-562 leukemia),growth (MALME-3M melanoma),growth (MDA-MB-231 breast),growth (RXF 393 renal),growth (SF-268 CNS),growth (SF-295 CNS),growth (SF-539 CNS),growth (UACC-257 melanoma),growth (M14 melanoma)
CCn1c(-c2nonc2N)nc2c(C#CC(C)(C)O)ncc(OC[C@H]3CCCNC3)c21,64.4%,38.8%,84.2%,84.2%,5.93% (active),81%,41.4%,27.1%,130%,71%
Cc1cc(Nc2cc(N3CCN(C)CC3)nc(/C=C/c3ccccc3)n2)n[nH]1,26.9%,-18.8% (active),-60.6% (active),9.8% (active),-86.6% (active),-26.1% (active),-17% (active),-79.1% (active),-73.4% (active),-76.6% (active)
O=C(COc1cccc(/C=C2\Cc3ccc(Cl)cc3C2=O)c1)Nc1nccs1,108%,89.5%,116%,71.7%,107%,108%,119%,79.9%,110%,107%
NC1(C(=O)N[C@@H](CCO)c2ccc(Cl)cc2)CCN(c2ncnc3[nH]ccc23)CC1,57.2%,76.9%,9.74% (active),73.5%,-42.3% (active),60.9%,-3.48% (active),-54.4% (active),31.7%,46.3%
CCOc1ccc(N=C(C)Nc2ccc(OCC)cc2)cc1,114%,99.6%,117%,118%,113%,88.8%,107%,118%,104%,101%
O=C(c1c(F)ccc(NS(=O)(=O)N2CC[C@@H](F)C2)c1F)c1c[nH]c2ncc(-c3cnc(C4CC4)nc3)cc12,49.9%,15.8%,0.406% (active),35.5%,10%,49.4%,42.8%,53.5%,-21.3% (active),-0.512% (active)
C=CCn1c(=O)c2cnc(Nc3ccc(N4CCN(C)CC4)cc3)nc2n1-c1cccc(C(C)(C)O)n1,17.2%,1.55% (active),44.8%,9.62% (active),-27.1% (active),30.7%,34.8%,-26.3% (active),46.1%,9.79% (active)
O=C(CNc1nc2ccccc2s1)Nc1ccc(-c2nc3ccccc3s2)cc1,106%,95.1%,98.1%,99.2%,112%,92.1%,107%,107%,102%,115%
O=S1(=O)OC(c2ccc(O)c(Cl)c2)(c2ccc(O)c(Cl)c2)c2ccccc21,103%,113%,114%,109%,105%,96.9%,103%,93.3%,98.9%,105%
O=C1CCC(=O)CC1,110%,96.7%,110%,105%,113%,98.8%,101%,95.3%,89.4%,98.1%
Cc1ccc(-n2nc(C(C)(C)C)cc2NC(=O)NCc2cc(F)ccc2Oc2ccc3c(cnn3CCO)c2)cc1,42.4%,3.71% (active),-6.23% (active),14.1%,-10.3% (active),34.8%,26.9%,21.7%,-11.2% (active),9.06% (active)
COCC(=O)NC/C=C/c1ccc2ncnc(Nc3ccc(Oc4ccc(C)nc4)c(C)c3)c2c1,30.7%,47.9%,4.79% (active),42.7%,45.4%,52.3%,62.4%,48%,24.6%,13.1%
CNC(=O)c1ccc(Nc2ncc(C(F)(F)F)c(NCc3nccnc3N(C)S(C)(=O)=O)n2)cc1,7.63% (active),10.6%,-1.87% (active),3.13% (active),-51.1% (active),2.86% (active),5.63% (active),-42.7% (active),-21.5% (active),8.04% (active)
CN(c1ncccc1CNc1nc(Nc2ccc3c(c2)CC(=O)N3)ncc1C(F)(F)F)S(C)(=O)=O,11.2%,4.58% (active),-14.4% (active),3.93% (active),-43.3% (active),2.36% (active),11.8%,-36% (active),-29.1% (active),-23.9% (active)
Cc1ccc(F)c(NC(=O)Nc2ccc(-c3cccc4[nH]nc(N)c34)cc2)c1,27.5%,7.81% (active),-4.64% (active),9.7% (active),-20.1% (active),30%,42.8%,3.67% (active),16%,28.3%
Cc1[nH]n(C(N)=S)c(=O)c1N=Nc1ccc(S(=O)(=O)Nc2ccncn2)cc1,83.7%,103%,137%,84.7%,108%,85%,125%,99.2%,117%,106%
CCCS(=O)(=O)Nc1ccc(F)c(C(=O)c2c[nH]c3ncc(-c4ccc(Cl)cc4)cc23)c1F,49.3%,21.9%,11.2%,34.4%,-11.6% (active),41.4%,7.92% (active),23.7%,-6.6% (active),3.85% (active)
O=C(NOCCO)c1cc(CN2OCCCC2=O)c(F)c(F)c1Nc1ccc(I)cc1F,56.7%,31.2%,-2.48% (active),32.2%,24.9%,67.5%,71.6%,55.4%,-13.2% (active),9.12% (active)
COC(=O)[C@H](Cc1ccc(O)cc1)NC(=O)[C@@H](OC)[C@@H]1Cc2cc3cc(OC4CC(OC5CC(O)C(O)C(C)O5)C(O)C(C)O4)c(C)c(O)c3c(O)c2C(=O)[C@H]1OC1CC(OC2CC(OC3CC(C)(O)C(O)C(C)O3)C(O)C(C)O2)C(O)C(C)O1 (stereo not given in full),15.8%,7.28% (active),-43% (active),19.5%,-71.5% (active),20.7%,7.09% (active),-27.1% (active),2.42% (active),-20.2% (active)
O=C(NC[C@H](O)CO)c1ccncc1Nc1ccc(I)cc1F,63.4%,37.2%,-7.31% (active),29.8%,15.1%,71.3%,67.1%,52.5%,-19.2% (active),3.95% (active)
O=C(Cn1ccnc1)Nc1ccc(-c2nc3ccccc3s2)cc1,81.1%,39.6%,81.8%,80.1%,102%,81.1%,65.5%,81.3%,67.6%,94.4%

# Reference: PubChem BioAssay (NCI)
